Compounds with a hit are over-represented: about 4.2% of the library has one in this group of screens.
TIM10 inh: inhibits growth of TIM10 yeast strain; S. cerevisiae TIM10 strain growth, BacTiter-Glo luminescence, 24 h; hit rate 1.4% among 330,000; AID 463195; inhibition, % at 10 µM;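 active = inhibition of 40% or more at the single tested concentration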;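 also: wild-type TIM10 isogenic control strain grown at permissive 25 °C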
tim10-1 inh: inhibits growth of tim10-1 mutant yeast; hit rate 2.2% among 330,000; inhibition, % at 20 µM; S. cerevisiae tim10-1 ts strain growth, BacTiter-Glo, 24 h;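 active = inhibition of at least 40%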;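 also: mutant grown at 25 °C; 0% = DMSO wells with yeast and 100% = wells holding no yeast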
NLRP3 yeast inh: blocks the NALP3 inflammasome reconstituted in yeast | Yeast reconstituted NLRP3/ASC/caspase-1, beta-gal luminescence, 24 h | hit rate 0.39% among 330,000 | AID 2825 | inhibition, % at 10 µM;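 active = inhibition of 50% or more; inactive = inhibition below 50%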;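 also: plate controls were induced DMSO wells for no effect and uninduced yeast grown without galactose for full effect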
PfHsp90 set2: inhibits growth of yeast expressing Plasmodium falciparum Hsp90 | S. cerevisiae expressing PfHsp90, BacTiter-Glo ATP, 48 h; yeast lacking PDR1 and PDR3 efflux regulators | hit rate 0.32% among 310,000 | inhibition, % at 9.4 µM;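 active = every replicate shows inhibition above about 80%, whatever the replicate mean, limit read from the data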;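 also: 0% = DMSO neutral controls and 100% = 20 µM radicicol positive controls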
tim23-1 inh: inhibits growth of tim23-1 mutant yeast; hit rate 1.3% among 330,000; S. cerevisiae tim23-1 growth, BacTiter-Glo luminescence, 24 h; inhibition, % at 20 µM;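 active = growth inhibition of the mutant yeast at or above 50%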;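 also: temperature-sensitive mutant grown at 25 °C; plate controls were DMSO-treated mutant yeast for no effect and medium wells lacking yeast for full effect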
NALP1 inh: NALP1 inhibition; S. cerevisiae NALP1/ASC/caspase-1 growth, X-gal OD620, 72 h; inhibition, % at 10 µM; hit rate 0.61% among 280,000; AID 2071; in the data active = inhibition mostly above about 24%, no sharp cut-off; inactive = mostly below about 32%
tim10-1 conf: tim10-1 yeast growth inhibition, confirmed; shares compounds with tim10-1 inh; S. cerevisiae tim10-1 ts strain growth, BacTiter-Glo, 24 h; inhibition, % at 20 µM; hit rate 56% among 7,400; AID 463213;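 active = inhibition of yeast growth at or above a set limit in either of two repeat tests at 20 µM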;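 also: tim10-1 mutant grown at permissive 25 °C to find synthetic lethal compounds; 0% = DMSO yeast wells and 100% = medium wells without yeast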
An asterisk follows results filed as active.

CCOC(=O)c1sc2nc3c(cc2c1N)COC(C)(C)C3 was read as TIM10 inh 4, tim10-1 inh 40*, NLRP3 yeast inh 24, PfHsp90 set2 9, tim23-1 inh 20, NALP1 inh -78 and tim10-1 conf 26.
For Cc1cc(C)n(-c2cc(N3CCOCC3)nc(-c3ccccc3)n2)n1 the results were TIM10 inh 26, tim10-1 inh 52*, NLRP3 yeast inh 6, PfHsp90 set2 -13, tim23-1 inh 36, NALP1 inh -4 and tim10-1 conf 13.
Screening N=c1sccn1CC(=O)Nc1ccccc1Cc1ccccc1 returned TIM10 inh -3, tim10-1 inh 23, NLRP3 yeast inh 4, tim23-1 inh 6 and NALP1 inh 17.
`O=c1c2ccccc2nc(SCc2ccc([N+](=O)[O-])cc2)n1-c1ccccc1` gave TIM10 inh 26, tim10-1 inh 40*, NLRP3 yeast inh -4, PfHsp90 set2 0, tim23-1 inh 34, NALP1 inh 15 and tim10-1 conf 34*.
For CCOC(=O)C1=CN(Cc2ccco2)S(=O)(=O)N(C)C1c1ccc(F)c(Cl)c1 (centres undefined) the results were TIM10 inh 6, tim10-1 inh 23, PfHsp90 set2 4 and tim23-1 inh 45.
CCc1nc(N2CCCCC2C)c2oc3ccccc3c2n1 (centres undefined) was read as TIM10 inh 25, tim10-1 inh 48*, NLRP3 yeast inh -19, PfHsp90 set2 17, tim23-1 inh 46, NALP1 inh 2 and tim10-1 conf 20.
`O=C(O)CCC(=O)N1CCN(c2ncccc2C(F)(F)F)CC1` gave TIM10 inh -6, tim10-1 inh 4, NLRP3 yeast inh 7, PfHsp90 set2 1, tim23-1 inh -7 and NALP1 inh 5.
`O=S(=O)(c1ccccc1)N1CCN(Cc2ccccc2C(F)(F)F)CC1` gave TIM10 inh 12, tim10-1 inh 40*, NLRP3 yeast inh 23, PfHsp90 set2 15, tim23-1 inh 20, NALP1 inh -3 and tim10-1 conf 6.
Screening O=C1/C(=C/c2ccc(O)cc2)CCc2ccc([N+](=O)[O-])cc21 returned TIM10 inh 1, tim10-1 inh 20, NLRP3 yeast inh 19, PfHsp90 set2 -62, tim23-1 inh 2 and NALP1 inh 28.
For N=c1oc2cc(O)ccc2cc1C(=O)Nc1ccc(Cl)cc1 the results were TIM10 inh 25, tim10-1 inh 44*, NLRP3 yeast inh -23, PfHsp90 set2 7, tim23-1 inh 43, NALP1 inh 26 and tim10-1 conf 24.
`N/C(=N\OC(=O)c1cc(Cl)ccc1Cl)c1cccnc1` gave TIM10 inh 21, tim10-1 inh 41*, NLRP3 yeast inh -22, PfHsp90 set2 -27, tim23-1 inh -5, NALP1 inh -5 and tim10-1 conf 25.
O=C(Nc1ccccc1C(=O)N1CCCCC1)c1ccc(Cl)cc1Cl was read as TIM10 inh 0, tim10-1 inh 29, NLRP3 yeast inh 20, PfHsp90 set2 -29, tim23-1 inh 19 and NALP1 inh -7.
`COc1ccc(S(=O)(=O)n2ccc(-c3cnc(-c4ccccc4)s3)n2)cc1` gave TIM10 inh 16, tim10-1 inh 15, NLRP3 yeast inh 18, PfHsp90 set2 13, tim23-1 inh 26 and NALP1 inh 24.
Screening COc1ccc(S(=O)(=O)NCC2CCCN(Cc3cccc(C(C)=O)c3)C2)cc1 (centres undefined) returned TIM10 inh 0, tim10-1 inh -12, NLRP3 yeast inh 2, PfHsp90 set2 13, tim23-1 inh -4 and NALP1 inh 6.
S=c1nc(NCCc2ccccc2Cl)c2ccccc2[nH]1 was read as TIM10 inh -4, tim10-1 inh 4, NLRP3 yeast inh -6, PfHsp90 set2 -14, tim23-1 inh 16 and NALP1 inh 12.
`CCCc1sc(N)nc1-c1ccc(Cl)cc1` gave TIM10 inh 18, tim10-1 inh 43*, NLRP3 yeast inh -5, PfHsp90 set2 -33, tim23-1 inh 13, NALP1 inh 30 and tim10-1 conf 20.
Screening COc1cccc(-c2c(-c3cc(OC)cc(OC)c3)n(C)c3ccc(-c4cnc(N5CCOCC5)nc4)cc23)c1 returned TIM10 inh -6, tim10-1 inh 4, NLRP3 yeast inh 1, PfHsp90 set2 -13 and tim23-1 inh 11.
Cc1cc(=O)oc2cc(OC(=O)C3CCN(C(=O)c4ccc(F)cc4)CC3)ccc12 was read as TIM10 inh 10, tim10-1 inh 33, NLRP3 yeast inh 7, PfHsp90 set2 -14 and tim23-1 inh 3.
For CCOC(=O)N1CCN(C(=O)CCc2c(C)nc3c(c(C)nn3-c3ccc(C)c(C)c3)c2C)CC1 the results were TIM10 inh 30, tim10-1 inh 40, NLRP3 yeast inh 15, PfHsp90 set2 5, tim23-1 inh 30, NALP1 inh 24 and tim10-1 conf 35*.
For Cc1ccc(OCCOc2cccc(Br)c2)c([N+](=O)[O-])n1 the results were TIM10 inh -2, tim10-1 inh 54*, NLRP3 yeast inh 23, PfHsp90 set2 -4, tim23-1 inh 39, NALP1 inh 36 and tim10-1 conf 40*.
Cc1ccc(C(C)NC(=S)NC2CCCCC2)c(C)c1 (centres undefined) was read as TIM10 inh 18, tim10-1 inh 41*, NLRP3 yeast inh 22, PfHsp90 set2 12, tim23-1 inh 17, NALP1 inh 12 and tim10-1 conf 8.
Screening CC1=NOC(=O)/C1=C\c1ccc(-c2ccc(Br)cc2C(=O)O)o1 returned TIM10 inh -4, tim10-1 inh 7, NLRP3 yeast inh 8, PfHsp90 set2 -3, tim23-1 inh 15 and NALP1 inh 4.
For CC1CC(C)CN(S(=O)(=O)c2ccc(C(=O)Nc3nnc(C4CC4)o3)cc2)C1 (centres undefined) the results were TIM10 inh 27, tim10-1 inh 47*, NLRP3 yeast inh 15, PfHsp90 set2 0, tim23-1 inh 45, NALP1 inh 9 and tim10-1 conf 10.
CCCCCCSc1ccc([C@H]2N[C@@](C)(C(=O)OC)[C@H]3C(=O)N(C)C(=O)[C@@H]23)cc1 was read as TIM10 inh 29, tim10-1 inh 44*, NLRP3 yeast inh 18, PfHsp90 set2 -1, tim23-1 inh 38 and tim10-1 conf 35*.
`CCOC(=O)/C(C#N)=C/c1cc2ccccc2nc1N1CCOCC1` gave TIM10 inh 22, tim10-1 inh 33, NLRP3 yeast inh -2, PfHsp90 set2 11, tim23-1 inh 31 and NALP1 inh 32.
COC1CCN(Cc2c(C(=O)N3CCN(C4CCCCC4)CC3)nc3ccccn23)CC1 was read as TIM10 inh -1, tim10-1 inh -6, NLRP3 yeast inh 5, PfHsp90 set2 26, tim23-1 inh -5 and NALP1 inh 17.

Source: PubChem BioAssay (several laboratories)
